Assay results: PubChem BioAssay AID651739 (Broad Institute, 2012)
Screen size: about 5,600 compounds; about 4,100 (73%) were called active. Another 4% or so got no clear call; they are omitted.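 The calls were made as follows: active = mean replicate inhibition above about 95% and at least 55% of replicates individually reaching it (limit read from the data); inconclusive = only one of the two criteria is met; inactive = neither criterion is met.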 The set was probably picked from earlier hits. The list is a sample of the results.

Assay: blockers of Trypanosoma cruzi growth in host cells – cell-based, NIH3T3 host, beta-gal parasite, luminescence, cherry-pick, confirmation (AID 651739)
Settings: T. cruzi beta-gal in NIH3T3, GalScreen luminescence, 90 h; at 8.35 µM; stronger effect = higher value

Question: Which inhibition does the source give for `C[C@@H]1CN([C@H](C)CO)C(=O)c2cc(C#CC3CCCCC3)cnc2O[C@@H]1CN(C)C(=O)NC1CCCC1` here?
Answer: 103% (active)

Question: For `C[C@@H]1CN([C@@H](C)CO)S(=O)(=O)c2ccc(-c3cccc(F)c3)cc2O[C@@H]1CN(C)S(=O)(=O)c1ccccc1`, which inhibition is on record?
Answer: 104% (active)

Question: With `O=C(C1CCC1)N1CCCCN2[C@H](CO)[C@H](c3ccc(-c4cccc(F)c4)cc3)[C@@H]2C1` as the compound, how does the inhibition read?
Answer: 109% (active)

Question: For `COc1ccccc1C#Cc1ccc([C@@H]2[C@H](CO)N3CCCCN(C(=O)C4CC4)C[C@@H]23)cc1`, which inhibition is on record?
Answer: 103% (active)

Question: With `COc1ccc(NC(=O)N(C)C[C@@H]2OCCCC[C@@H](C)Oc3ccc(NS(=O)(=O)c4ccc(Cl)cc4)cc3C(=O)N([C@H](C)CO)C[C@H]2C)cc1` as the compound, how does the inhibition read?
Answer: 104% (active)

Question: With `COc1ccc(CN(C)C[C@H]2OCCCC[C@H](C)Oc3ccc(NC(=O)Nc4ccc5c(c4)OCO5)cc3C(=O)N([C@H](C)CO)C[C@@H]2C)cc1` as the compound, how does the inhibition read?
Answer: 100% (active)

Question: With `C[C@H](CO)N1C[C@H](C)[C@H](CN(C)C(=O)Nc2cccc3ccccc23)Oc2ncc(C#Cc3ccccc3)cc2C1=O` as the compound, how does the inhibition read?
Answer: 99.9% (active)

Question: With `COCC(=O)N1CC[C@@H]2[C@@H](CO)Nc3ccc(-c4cccc(C#N)c4)cc3[C@@H]21` as the compound, how does the inhibition read?
Answer: 111% (active)

Question: With `CN1c2ccc(-c3ccccc3)cc2[C@H]2[C@H](CCN2C(=O)Cc2ccccn2)[C@H]1CO` as the compound, how does the inhibition read?
Answer: 88.9% (inactive)

Question: With `CCCN(C)C[C@@H]1Oc2cc(C#Cc3ccc(F)cc3)ccc2S(=O)(=O)N([C@H](C)CO)C[C@H]1C` as the compound, how does the inhibition read?
Answer: 108% (active)

Question: With `C[C@@H]1CN([C@@H](C)CO)S(=O)(=O)c2ccc(C#Cc3ccccc3)cc2O[C@@H]1CN(C)C(=O)Nc1ccccc1` as the compound, how does the inhibition read?
Answer: 103% (active)

Question: For `COc1ccccc1-c1ccc2c(c1)O[C@H](CN(C)S(=O)(=O)c1ccc(C)cc1)[C@@H](C)CN([C@H](C)CO)S2(=O)=O`, which inhibition is on record?
Answer: 93.9% (inactive)

Question: With `CN(C)C(=O)c1ccc(-c2ccc([C@H]3[C@@H](CO)N4CCCCN(CC5CC5)C[C@H]34)cc2)cc1` as the compound, how does the inhibition read?
Answer: 90% (inactive)

Question: For `C[C@@H]1CCCCO[C@H](CN(C)C(=O)Nc2ccc(C(F)(F)F)cc2)[C@H](C)CN([C@H](C)CO)C(=O)c2cc(NC(=O)Nc3ccc(C(F)(F)F)cc3)ccc2O1`, which inhibition is on record?
Answer: 109% (active)

Question: For `O=C(C1CCCC1)N1CCCCN2[C@@H](CO)[C@H](c3ccc(-c4cccc(F)c4)cc3)[C@@H]2C1`, which inhibition is on record?
Answer: 112% (active)

Question: Which inhibition does the source give for `COc1ccc(NC(=O)N(C)C[C@H]2OCCCC[C@H](C)Oc3ccc(NC(=O)Nc4ccc(C(F)(F)F)cc4)cc3C(=O)N([C@@H](C)CO)C[C@@H]2C)cc1` here?
Answer: 103% (active)

Question: For `OC[C@@H]1[C@H](c2ccc(C#Cc3ccccc3)cc2)[C@@H]2CN(Cc3cncnc3)CCCCN12`, which inhibition is on record?
Answer: 104% (active)

Question: With `C[C@@H]1CN([C@H](C)CO)S(=O)(=O)c2ccc(C#Cc3ccncc3)cc2O[C@@H]1CN(C)S(=O)(=O)c1ccc(F)cc1` as the compound, how does the inhibition read?
Answer: 70.2% (inactive)

Question: With `CN(C)CC#Cc1ccc([C@H]2[C@H]3CN(S(=O)(=O)c4ccccc4F)CCCCN3[C@H]2CO)cc1` as the compound, how does the inhibition read?
Answer: 83.2% (inactive)

Question: Which inhibition does the source give for `CC(C)CC#Cc1ccc2c(c1)O[C@H](CN(C)Cc1ccccc1F)[C@@H](C)CN([C@@H](C)CO)S2(=O)=O` here?
Answer: 96.7% (active)

Question: For `Cc1noc(C)c1S(=O)(=O)Nc1ccc2c(c1)C(=O)N([C@@H](C)CO)C[C@H](C)[C@@H](CN(C)C(=O)Nc1cccc3ccccc13)OCCCC[C@H](C)O2`, which inhibition is on record?
Answer: 99.4% (active)

Question: With `C[C@@H]1CN([C@H](C)CO)C(=O)c2cc(-c3cncnc3)cnc2O[C@H]1CN(C)C(=O)Nc1ccc2c(c1)OCO2` as the compound, how does the inhibition read?
Answer: -15.5% (inactive)

Question: With `Cc1cccc(-c2ccc([C@@H]3[C@@H](CO)N4CCCCN(S(=O)(=O)c5cccs5)C[C@H]34)cc2)c1` as the compound, how does the inhibition read?
Answer: 106% (active)

Question: Which inhibition does the source give for `Cc1ccccc1S(=O)(=O)N1CC[C@H]2[C@H](CO)Nc3ccc(-c4cccc(F)c4)cc3[C@H]21` here?
Answer: 105% (active)

Question: With `O=C(NCc1ccccn1)[C@@H]1[C@@H](CO)[C@@H]2Cn3c(ccc(/C=C/c4ccccc4)c3=O)[C@H]1N2CC1CC1` as the compound, how does the inhibition read?
Answer: 66.3% (inactive)

Question: For `Cc1cccc(-c2ccc([C@@H]3[C@H](CO)N4CCCCN(C(=O)c5ccc6c(c5)OCO6)C[C@@H]34)cc2)c1`, which inhibition is on record?
Answer: 105% (active)

Question: With `CN1C(=O)c2cc(NC(=O)c3cnccn3)ccc2OC[C@@H]2O[C@H](CC(=O)N[C@@H]3CCN(Cc4ccccc4)C3)CC[C@@H]21` as the compound, how does the inhibition read?
Answer: 99.8% (active)

Question: With `CCCC#Cc1ccc([C@@H]2[C@@H](C#N)N(C(=O)C3CCCC3)[C@@H]2CO)cc1` as the compound, how does the inhibition read?
Answer: 107% (active)

Question: With `N#Cc1ccc(-c2ccc3c(c2)[C@@H]2[C@@H](CCN2C(=O)Cc2ccncc2)[C@@H](CO)N3)cc1` as the compound, how does the inhibition read?
Answer: 112% (active)

Question: With `C[C@H]1CN([C@@H](C)CO)S(=O)(=O)c2ccc(C3=CCCCC3)cc2O[C@@H]1CN(C)Cc1ccccc1` as the compound, how does the inhibition read?
Answer: 102% (active)

Question: For `CCCN(C)C[C@H]1Oc2cc(C#CC3CCCC3)ccc2S(=O)(=O)N([C@H](C)CO)C[C@@H]1C`, which inhibition is on record?
Answer: 105% (active)

Question: With `C[C@H]1CCCCO[C@H](CN(C)Cc2ccc(C(F)(F)F)cc2)[C@@H](C)CN([C@@H](C)CO)C(=O)c2cc(NC(=O)C3CCCCC3)ccc2O1` as the compound, how does the inhibition read?
Answer: 100% (active)

Question: With `O=C(C[C@@H]1C[C@@H]2c3cc(NC(=O)c4ccc5c(c4)OCO5)ccc3O[C@@H]2[C@@H](CO)O1)NCc1ccc(Cl)cc1` as the compound, how does the inhibition read?
Answer: 106% (active)

Question: Which inhibition does the source give for `C[C@@H]1CN([C@@H](C)CO)C(=O)c2cc(C#CC3CCCCC3)cnc2O[C@H]1CN(C)S(=O)(=O)c1ccccc1` here?
Answer: 107% (active)

Question: With `O=C(c1ccccn1)N1CC[C@@H]2[C@H]1c1cc(-c3ccccc3)ccc1N[C@@H]2CO` as the compound, how does the inhibition read?
Answer: 107% (active)

Question: For `COc1ccc(S(=O)(=O)Nc2ccc3c(c2)C(=O)N([C@H](C)CO)C[C@@H](C)[C@@H](CN(C)CC2CCCCC2)OCCCC[C@@H](C)O3)cc1`, which inhibition is on record?
Answer: 91.5% (inactive)

Question: For `C[C@H](CO)N1C[C@H](C)[C@@H](CN(C)S(=O)(=O)c2ccccc2)Oc2ncc(C#Cc3ccccc3F)cc2C1=O`, which inhibition is on record?
Answer: 111% (active)

Question: For `O=C(Nc1ccc(Cl)cc1)N[C@@H]1CC[C@@H](CCNC(=O)c2ccccc2F)O[C@H]1CO`, which inhibition is on record?
Answer: 45.6% (inactive)

Question: For `Cc1ccc(S(=O)(=O)Nc2ccc3c(c2)C(=O)N([C@@H](C)CO)C[C@@H](C)[C@H](CN(C)C(=O)Nc2cccc4ccccc24)OCCCC[C@H](C)O3)cc1`, which inhibition is on record?
Answer: 97.1% (active)

Question: Which inhibition does the source give for `O=C(Nc1cccc(F)c1)N1CCCCN2[C@H](CO)[C@H](c3ccc(C#CC4CC4)cc3)[C@@H]2C1` here?
Answer: 109% (active)

Question: Which inhibition does the source give for `COc1ccc(S(=O)(=O)N2CCCCN3[C@H](C2)[C@H](c2ccc(C#CCC(C)C)cc2)[C@@H]3CO)cc1` here?
Answer: 98.1% (active)

Question: For `C[C@@H]1CN([C@H](C)CO)C(=O)Cc2cc(NC(=O)c3ccncc3)ccc2O[C@H]1CN(C)Cc1ccc(-c2ccccc2)cc1`, which inhibition is on record?
Answer: 109% (active)

Question: For `C[C@@H]1CN([C@H](C)CO)S(=O)(=O)c2ccc(-c3cccc(C#N)c3)cc2O[C@@H]1CN(C)C(=O)Nc1ccccc1F`, which inhibition is on record?
Answer: 86.6% (inactive)

Question: With `C[C@@H]1CCCCO[C@H](CN(C)Cc2ccc(C(F)(F)F)cc2)[C@H](C)CN([C@H](C)CO)C(=O)c2cc(NC(=O)Nc3ccc(F)cc3)ccc2O1` as the compound, how does the inhibition read?
Answer: 96.3% (active)

Question: Which inhibition does the source give for `COc1ccc(S(=O)(=O)N(C)C[C@H]2Oc3c(NC(=O)Nc4cccc5ccccc45)cccc3C(=O)N([C@@H](C)CO)C[C@H]2C)cc1` here?
Answer: 98.8% (active)

Question: With `CO[C@H](CN(C)S(=O)(=O)c1ccc(Cl)cc1)[C@@H](C)CN(Cc1ccccc1Cl)[C@H](C)CO` as the compound, how does the inhibition read?
Answer: 110% (active)

Question: For `C[C@@H]1CCCCO[C@@H](CN(C)Cc2ccc(C(F)(F)F)cc2)[C@@H](C)CN([C@H](C)CO)C(=O)c2cc(NC(=O)Nc3ccccc3)ccc2O1`, which inhibition is on record?
Answer: 105% (active)

Question: Which inhibition does the source give for `C[C@H](CO)N1C[C@H](C)[C@H](CN(C)S(=O)(=O)c2ccc(F)cc2)OCCCC[C@H](C)Oc2ccc(NS(=O)(=O)c3ccc(Cl)cc3)cc2C1=O` here?
Answer: 92.1% (inactive)

Question: With `C[C@@H]1CN([C@@H](C)CO)S(=O)(=O)c2ccc(C#Cc3ccc(F)cc3)cc2O[C@H]1CN(C)S(C)(=O)=O` as the compound, how does the inhibition read?
Answer: 85.8% (inactive)

Question: For `C[C@@H]1CN([C@@H](C)CO)C(=O)c2cc(NC(=O)Nc3cccc4ccccc34)ccc2O[C@H]1CN(C)Cc1ccc(Cl)c(Cl)c1`, which inhibition is on record?
Answer: 97.9% (active)

Question: For `C[C@@H]1CCCCO[C@@H](CN(C)S(=O)(=O)c2ccc(Cl)cc2)[C@H](C)CN([C@@H](C)CO)C(=O)c2cc(NC(=O)Cc3ccccc3)ccc2O1`, which inhibition is on record?
Answer: 108% (active)

Question: Which inhibition does the source give for `C[C@H]1CCCCO[C@@H](CN(C)C(=O)NC2CCCCC2)[C@@H](C)CN([C@@H](C)CO)C(=O)c2cc(NS(=O)(=O)c3ccc(Cl)cc3)ccc2O1` here?
Answer: 103% (active)

Question: Which inhibition does the source give for `C[C@@H]1CN([C@H](C)CO)C(=O)c2cc(NS(=O)(=O)c3ccc(Cl)cc3)ccc2O[C@@H](C)CCCCO[C@H]1CN(C)Cc1ccccc1` here?
Answer: 97.6% (active)

Question: Which inhibition does the source give for `CC(C)NC(=O)Nc1ccc2c(c1)C(=O)N([C@@H](C)CO)C[C@H](C)[C@H](CN(C)S(=O)(=O)c1ccc(Cl)cc1)OCCCC[C@H](C)O2` here?
Answer: 104% (active)

Question: For `CC(=O)N(C)C[C@H]1Oc2cc(C#CCN(C)C)ccc2S(=O)(=O)N([C@@H](C)CO)C[C@@H]1C`, which inhibition is on record?
Answer: 95.7% (active)

Question: For `CCCC#Cc1ccc2c(c1)O[C@H](CN(C)C(=O)CC)[C@@H](C)CN([C@H](C)CO)S2(=O)=O`, which inhibition is on record?
Answer: 99.3% (active)

Question: For `CC(C)CC#Cc1ccc2c(c1)O[C@H](CN(C)S(=O)(=O)c1cccc(F)c1)[C@@H](C)CN([C@@H](C)CO)S2(=O)=O`, which inhibition is on record?
Answer: 88.4% (inactive)

Question: Which inhibition does the source give for `CNC[C@H]1OCCCC[C@H](C)Oc2ccc(NC(=O)Nc3c(C)noc3C)cc2C(=O)N([C@H](C)CO)C[C@H]1C` here?
Answer: 104% (active)

Question: For `CCCNC(=O)N(C)C[C@@H]1Oc2ncc(C#Cc3ccccc3F)cc2C(=O)N([C@@H](C)CO)C[C@H]1C`, which inhibition is on record?
Answer: 112% (active)

Question: For `C[C@H](CO)N1C[C@H](C)[C@@H](CN(C)C(=O)Nc2ccnc(N3CCOCC3)c2)OCc2ccccc2-c2ccccc2C1=O`, which inhibition is on record?
Answer: 100% (active)

Question: Which inhibition does the source give for `C[C@H](CO)N1C[C@H](C)[C@H](CN(C)Cc2cccnc2)Oc2cc(C#CC3CCCC3)ccc2S1(=O)=O` here?
Answer: 108% (active)
